The results in this text go back to PubChem BioAssay AID687016 (The Scripps Research Institute Molecular Screening Center, 2013).

The whole screen tested about 370,000 compounds, of which about 2,800 (0.76%) were called active. Cut-off read from the data, not from the text of the source: active = inhibition above about 21%; inactive = the rest. This excerpt belongs to a sample that is enriched for actives.

Sequence of E3 ubiquitin-protein ligase UHRF1 (Homo sapiens) (Q96T88 whole entry, looked up, the tested form may be a part): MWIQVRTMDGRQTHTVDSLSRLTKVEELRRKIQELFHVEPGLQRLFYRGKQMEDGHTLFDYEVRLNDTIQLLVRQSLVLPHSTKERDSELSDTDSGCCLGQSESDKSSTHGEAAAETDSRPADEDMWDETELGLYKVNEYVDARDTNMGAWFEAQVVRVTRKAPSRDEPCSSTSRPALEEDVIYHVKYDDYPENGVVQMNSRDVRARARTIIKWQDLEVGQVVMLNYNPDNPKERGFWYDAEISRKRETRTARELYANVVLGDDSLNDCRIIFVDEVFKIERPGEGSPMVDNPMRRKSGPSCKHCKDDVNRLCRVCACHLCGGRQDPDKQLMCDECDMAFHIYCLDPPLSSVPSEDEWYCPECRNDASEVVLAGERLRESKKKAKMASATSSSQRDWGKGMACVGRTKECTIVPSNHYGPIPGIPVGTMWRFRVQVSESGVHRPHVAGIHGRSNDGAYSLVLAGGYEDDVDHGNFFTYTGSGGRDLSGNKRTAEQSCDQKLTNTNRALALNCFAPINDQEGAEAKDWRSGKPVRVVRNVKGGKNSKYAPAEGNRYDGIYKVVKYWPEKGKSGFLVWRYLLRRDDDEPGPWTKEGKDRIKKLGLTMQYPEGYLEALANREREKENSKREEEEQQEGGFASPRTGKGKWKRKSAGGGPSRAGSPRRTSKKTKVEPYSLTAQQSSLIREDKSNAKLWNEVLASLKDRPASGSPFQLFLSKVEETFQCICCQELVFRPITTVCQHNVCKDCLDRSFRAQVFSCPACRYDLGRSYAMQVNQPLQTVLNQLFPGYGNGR

This experiment has as its target E3 ubiquitin-protein ligase UHRF1 (Homo sapiens) (UniProt Q96T88). The experiment can be described thus: blockers of UHRF1 binding to methyl-oligo – biochemical, TR-FRET, human UHRF1, single concentration, counter-screen for MBD2 inhibitor project, primary screen (AID 687016).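 Note: UHRF1 SRA domain binding a hemimethylated CpG hairpin DNA probe; 0% = median of test compound wells and 100% = reference inhibitor.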 The following applies: UHRF1 binding to methylated oligo, at 4.4 µM, hits give high values. Background: In TR-FRET formats the signal depends on donor and acceptor labels being close together.
As usually defined, the inhibition is the drop in the measured response relative to a control, in per cent. For `COC(=O)c1ccc2nc(-c3ccc(OC)c(OC)c3)c(Cc3ccccc3)n2c1`, the inhibition is 14.6% (inactive). With `COc1ccc(-c2[nH][nH]c(=O)c2NC(=O)c2ccc([N+](=O)[O-])cc2)cc1`, the inhibition was -5.21% (inactive). The result for `Cc1ccc(Cn2cc(CN3[C@@H](C)COc4cc(Br)ccc4S3(=O)=O)nn2)cc1` reads -1.6% (inactive); that for `O=S1(=O)c2c(cccc2N2CCSCC2)Oc2ccccc2CN1Cc1cn(Cc2ccc(F)cc2)nn1`, 2.59% (inactive); that for `CCN(CC)CCCNC(=O)Cn1cnc2sc(C)c(S(=O)(=O)N3CCN(c4ncccn4)CC3)c2c1=O`, 31.2% (active). In the case of `COc1ccc(NS(=O)(=O)c2ccc(C)c(C(=O)NCC(c3cccs3)N3CCOCC3)c2)cc1` (centres undefined), the inhibition was 3.98% (inactive). The result for `CCOC(=O)N1CCN(C(=O)C[C@H]2C[C@@]3(C(=O)OC)C(=C[C@H](C(C)(C)C)O[C@@H]3C)N(Cc3ccc(Cl)cc3Cl)C2=O)CC1` reads 0.78% (inactive); that for `COc1ccc(C2CC=C(C(=O)O)C(c3ccccc3F)N2S(=O)(=O)c2ccc(C)cc2)cc1OC` (centres undefined), -0.43% (inactive). The result for `S=C(NC1CCCCC1)NN1CCOCC1` reads 32.8% (active); that for `Cc1ccc2nc3c(cc(C(=O)NCCc4ccccc4)c(=N)n3CC3CCCO3)c(=O)n2c1` (centres undefined), -6.46% (inactive).

As to `COc1ccc(N2CCN(CCNS(=O)(=O)c3ccc(C(C)(C)C)cc3)CC2)cc1`, the inhibition was 0.26% (inactive).

As to `CCOC(=O)CSc1nc(C)cc2c1C(=O)OC2`, the inhibition is -0.04% (inactive). The result for `CCOc1ccc(N(CC(=O)NCCc2ccc(F)cc2)S(=O)(=O)c2ccccc2)cc1` reads 16.8% (inactive). `CC(=O)Oc1ccc2c(=O)oc(-c3ccc([N+](=O)[O-])cc3)nc2c1`: the inhibition was 20.8% (active). Under `O=C(c1cccc(C(F)(F)F)c1)N1CC[C@H]2[C@H](CCCN2Cc2cc(F)cc(F)c2)C1` stands -0.64% (inactive); under `Cc1ccccc1NC(=O)Cn1nnc(-c2ccccc2F)n1`, -2.25% (inactive); under `S=C(NCc1ccc(Cl)cc1)NC12CC3CC(CC(C3)C1)C2`, -0.38% (inactive). Under `Cc1nn(-c2ccccc2)c(Cl)c1/C=N/NC(=O)c1nn(C)cc1[N+](=O)[O-]` stands 23.8% (active). Regarding `Cc1cccc(NC(=O)C2CCCN2S(=O)(=O)c2ccc(F)cc2)c1C` (centres undefined), the inhibition was 42.7% (active). Under `O=C(Nc1ccc(F)cc1)c1cccnc1N1CCOCC1` stands -3.63% (inactive); under `O=C(NCc1cccs1)C1CCCN(S(=O)(=O)c2ccc([N+](=O)[O-])cc2)C1` (centres undefined), 1.19% (inactive). For the molecule `C=C(C)C#CC(Cc1ccccc1)N(CC1CC1)/C(N)=N/C(=O)OCc1ccccc1` (centres undefined), the inhibition was -3.18% (inactive). As for `OC(c1ccccc1)C(CN1CCOCC1)c1ccccc1` (centres undefined), the inhibition is -2.23% (inactive). Regarding `CC(c1ccc(N)cc1)c1cn(C)c2ccccc12` (centres undefined), the inhibition is 2.19% (inactive). The result for `COc1ccc(CN2C/C(=C/c3ccccc3)N3C(=O)C[C@@H](c4ccccc4)N=C23)c(OC)c1` reads -0.02% (inactive); that for `CC(OC(=O)/C=C/c1ccccc1)C(=O)Nc1ccc(C(N)=O)cc1` (centres undefined), -0.02% (inactive).

In the case of `C=CCN1[C@@H](Cc2ccccc2)COc2cccc(N3CCSCC3)c2S1(=O)=O`, the inhibition is -0.98% (inactive). The result for `CCOC(=O)[C@]12CCCC=C1N(Cc1ccc(OC)cc1)C(=O)[C@@H]2CC(=O)N1CCOCC1` reads -0.91% (inactive).

Take `CCN(CC)CCNC(=O)Cn1cnc2sc(C)c(S(=O)(=O)N3CCOCC3)c2c1=O`: the inhibition is 6.01% (inactive). The result for `COc1ccc(NC(=O)CN(C)C(=O)c2cc(C)oc2C)cc1` reads 0.64% (inactive); that for `CN(C)[C@H]1CCN(c2cccc3c2S(=O)(=O)N2CC[C@H](C2)O3)C1`, -0.6% (inactive). Under `COc1nc(-c2ccc(Cl)cc2)ccc1-c1noc(-c2cccs2)n1` stands 37.1% (active). The result for `O=C(COC(=O)c1ccccc1C(=O)N1CCN(c2ccccc2)CC1)NCc1ccccc1` reads -3.11% (inactive); that for `C=CCN1C(=O)[C@@H](CC(=O)N2CCN(C(=O)OCC)CC2)[C@]2(C(=O)OCC)CCCCC/C=C/12`, 0.51% (inactive).

`FC(F)(F)c1cccc(NC(=S)OC2CCC23CCC(c2ccccc2)CC3)c1` (centres undefined): the inhibition was -1.02% (inactive). In the case of `O=C(Cn1cnc2c(nnn2Cc2ccc(F)cc2)c1=O)NCc1ccc2c(c1)OCO2`, the inhibition was 21.8% (active). The result for `CC1CN(CCCOc2ccccc2-c2ccccc2)CC(C)O1` (centres undefined) reads 1.48% (inactive); that for `Nc1[nH]c(/C=C2/CCCCC2n2[nH]c(=O)n(-c3ccccc3)c2=O)c(Cc2ccccc2)[n+]1Cc1ccccc1` (centres undefined), 15.8% (inactive). With `O=C(CSc1nnc(COc2ccccc2)n1-c1ccc(Cl)cc1)Nc1ccc2c(c1)OCO2`, the inhibition is 1.16% (inactive).

Consider `CCOC(=O)/C(=N\Nc1ccccc1Cl)N(C)C1CCS(=O)(=O)C1` (centres undefined), for which the inhibition was 23.3% (active). Under `C=C(C)C#CC(Cc1ccccc1)NCC1CC1` (centres undefined) stands -0.06% (inactive); under `O=C(CCl)NC1CCCCN(Cc2cccc(C(F)(F)F)c2)C1=O` (centres undefined), 0.33% (inactive).

As for `Cc1ccc(Cn2cc(COC(=O)N(C)Cc3ccccc3)nn2)cc1`, the inhibition is -4.1% (inactive). Consider `Cc1ccc(-n2c(SCC(=O)Nc3cccc4ccccc34)nnc2-c2ccco2)cc1`, for which the inhibition is -0.24% (inactive). The result for `CC(C)CSc1nnc(-c2cccnc2)n1Cc1ccccc1` reads -0.61% (inactive); that for `COc1ccc(Cn2c(=O)oc3ccccc32)cc1`, -0.71% (inactive); that for `CCOc1ccc(NC(=O)c2ccc(NC(=O)COC(=O)c3ccc(NC(=O)CC#N)cc3)cc2)cc1`, 23.6% (active). Under `Cc1cc2c(c(=O)n1C)C(C(C)C)C(C#N)=C(N)O2` (centres undefined) stands 0.11% (inactive); under `C=CCN1[C@H](CC(C)C)COc2cccc(N3CCCC3)c2S1(=O)=O`, -0.17% (inactive); under `FC(F)(F)c1ccccc1Cc1c(-c2ccccc2)nc2c3ccccc3ccn12`, 14.2% (inactive). The result for `COc1cccc(/C=C2\CC3(OC(C)=O)CCCN2C3)c1` (centres undefined) reads -1.67% (inactive); that for `COc1ccc(N2CCN(C(=O)CNC(=O)c3ccc(C(C)(C)C)cc3)CC2)cc1`, -2.46% (inactive).

For `COc1ccc(Cn2c(=O)cc(C)[nH]c2=S)cc1`, the inhibition was 48.1% (active). Under `O=C(CCNC(=O)c1ccc([N+](=O)[O-])cc1)NC1CCCCC1` stands -0.33% (inactive). The result for `O=C1NC(=O)C(c2ccc(Cl)cc2)N1` (centres undefined) reads 2.25% (inactive). For the molecule `COC(=O)c1c(-c2ccc(C)cc2)csc1N`, the inhibition is 28.4% (active). Under `CCCC(=O)OCC(=O)Nc1cc(Cl)ccc1[N+](=O)[O-]` stands -3.24% (inactive); under `O=C(CN1CCC(NC(=O)NCc2ccccc2)CC1)Nc1ccc2c(c1)OCCO2`, 1.96% (inactive). Consider `COc1ccccc1CCNC(=O)C1CCN(c2nc(C)cc(C)n2)CC1`, for which the inhibition was 2.65% (inactive). Under `C=CCc1cccc2cc(C(=O)Nc3ccc(NC(C)=O)cc3)c(=O)oc12` stands 28.9% (active).

As for `N#Cc1ccc(-c2ccc(Cl)cc2)nc1Oc1ccc(F)cc1`, the inhibition is -1.28% (inactive). Under `O=C(C1CCCN1S(=O)(=O)c1ccccc1)N1CCc2ccccc2C1` (centres undefined) stands 1.67% (inactive); under `Cc1cc(C)c2nc3nc(C)cc(C)c3c(N)c2c1`, 26.9% (active).

In the case of `Cc1noc(C)c1S(=O)(=O)N1CCCC(C(=O)Nc2nccs2)C1` (centres undefined), the inhibition is -1.61% (inactive). Under `CC(=O)OC12CCCN(C1)/C(=C/c1ccncc1)C2` (centres undefined) stands 3.27% (inactive). On to `CC(C)N1CCCCC(NC(=O)C(C)(C)C)C1=O` (centres undefined), for which the inhibition was -1.29% (inactive). Under `COc1ccc(C(=O)OCCN2CCN(C3CN(Cc4cn(Cc5ccccc5F)nn4)S(=O)(=O)C3)CC2)cc1OC` (centres undefined) stands 16.4% (inactive). Under `c1csc(-c2nnc(SCc3nc4ccccc4[nH]3)o2)c1` stands -2.92% (inactive); under `Cc1ccc(-c2nn(-c3ccc(F)cc3)cc2C(=O)NCC(c2cccs2)N2CCOCC2)cc1` (centres undefined), -1.94% (inactive). The result for `Cc1ccccc1CN1CCCCC(NC(=O)Nc2ccccc2F)C1=O` (centres undefined) reads -1.71% (inactive); that for `CCCCOCCCNC(=O)C[C@H]1C[C@@]2(C(=O)OC)C(=C[C@H](COCc3ccccc3)O[C@@H]2C)N(Cc2cccc3ccccc23)C1=O`, -3.11% (inactive); that for `CC(C)CNc1cccc2c1S(=O)(=O)N(Cc1cn(Cc3ccc(Cl)cc3)nn1)Cc1ccccc1O2`, 2.31% (inactive). Turning to `O=C(O)c1ccc(NN=CC2=C(N3CCOCC3)/C(=C/c3ccccc3)CC2)cc1`, the inhibition is 22.5% (active). For `O=C(CSc1nc2ccccc2nc1N1CCCCC1)N1CCN(S(=O)(=O)c2cccc([N+](=O)[O-])c2)CC1`, the inhibition was -2.11% (inactive). The result for `N#CCC[C@H]1CC[C@]2(CCCN(Cc3ccc(Cl)cc3)C2)O1` reads 3.52% (inactive).

In the case of `O=C(Nc1nc(-c2ccco2)c(-c2ccco2)s1)c1ccco1`, the inhibition was 51.4% (active). Under `O=S1(=O)c2c(NCc3ccco3)cccc2Oc2ccccc2CN1Cc1cn(Cc2cccc(C(F)(F)F)c2)nn1` stands 3.97% (inactive).

Regarding `CCN(Cc1ccccc1)C(=O)CSc1nc(C)cc2c1C(=O)OC2`, the inhibition was 26% (active). Under `CCN(Cc1ccncc1)C(=O)CCc1ccccc1` stands -1.14% (inactive); under `CC(CN1CCCCC1)c1ccccc1` (centres undefined), -1.54% (inactive).

With `COc1cccc(CNC(=O)CNS(=O)(=O)c2ccc3nc(C)sc3c2)c1OC`, the inhibition is -1.45% (inactive). In the case of `COc1ccc(S[C@]2(C(=O)N(C)C)CC(=O)N(c3ccc(OC)cc3)[C@@H]2c2ccc(OC)cc2)cc1`, the inhibition was 2.01% (inactive). Regarding `O=S1(=O)c2ccc(Br)cc2OC[C@@H](Cc2ccccc2)N1Cc1cn(Cc2ccco2)nn1`, the inhibition was -5.15% (inactive).

Regarding `O=S(=O)(Cc1ccccc1)c1nc2ccccc2n1Cc1ccccn1`, the inhibition was 0.93% (inactive). The result for `Cc1ccc(-c2nnc(SCC(=O)Nc3ccc(Oc4ccccc4)cc3)n2Cc2ccco2)cc1` reads -0.31% (inactive); that for `COC(=O)[C@]1(C#N)CC(=O)N(CC2CCCCC2)[C@@H]1c1ccccc1`, 5.42% (inactive); that for `O=C(NC1CCC1)c1ccc(C#Cc2cccc(F)c2)c[n+]1[O-]`, -2.83% (inactive). Under `CN1C[C@]2(C=C3CCCCC3n3c(=O)n(-c4ccccc4)c(=O)n32)N=C1NC(=O)c1ccccc1` (some centres undefined) stands -2.02% (inactive). The result for `Cc1cc(/C=N/n2cnnc2)c(C)n1-c1cccc(C(=O)O)c1` reads 60% (active).
